A selection: hits, their analogues and other compounds. The true share with any hit is near 7.6%.
HEK293 cAMP cs: raises cAMP in parental HEK293 cells, TSHR agonist counter-screen; parental HEK293 CNG cAMP sensor, membrane potential fluorescence; Potency, µM (top dose mostly 57.1 µM), actives largely listed as activators; 2.5% of 73,000 active; AID 938; note: nearly all actives have a fitted effect of over 55% in size
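Parental HEK 293 cells stably expressing a modified CNG channel (no TSHR) report cAMP rise as membrane depolarization. Membrane potential dye with 100 uM RO 20-1724 was loaded for 60 min at room temperature, then compound added for 30 min; fluorescence read at 590 nm.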
ERK AVP inh: inhibitors of vasopressin-stimulated ERK signaling pathway; HEK293-V1b, vasopressin-stimulated pERK AlphaScreen; Potency, µM (series often up to 57.5 µM), most hits filed as inhibitors; 0.99% of 72,000 active; AID 995; note: nearly all actives have a fitted effect of over 55% in size
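HEK293 cells stably expressing V1b receptor, seeded overnight in 1% FBS, were treated with compounds for 30 min at 37C, then stimulated 5 min with 25 nM vasopressin; phospho-ERK read by AlphaScreen SureFire after lysis.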
CRE Fsk mod: alters forskolin-stimulated CRE reporter signaling in CHO cells; CHO CRE-bla reporter (cAMP response element driving beta-lactamase), forskolin EC10, beta-lactamase ratio; Potency, µM (top dose mostly 38.2 µM), hits mostly activators; 2.5% of 71,000 active; active = well fitted activation curve with a large enough effect in the signal ratio, with a control signal flat, not every such curve was filed as active; inconclusive = small, poorly fitted or top-dose-only effect, or effect the other way, or a change in a side signal; the % refers to the signal ratio
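CRE-bla CHO reporter cells treated with compound titration plus EC10 NKH 477 (water-soluble forskolin), incubated 3 h at 37 °C; CCF4 loading 2 h at room temperature, 460/530 nm emission ratio read, AC50 values derived for positive or negative modulators.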
Tau fil binding: binds recombinant human tau filaments. P10636. recombinant tau filaments, thioflavin S fluorescence, 15 h; filaments grown with octadecylsulfate alongside compound. Potency, µM (doses to about 57.1 µM). 2% of 71,000 active;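 note: actives lower thioflavin S fluorescence by blocking filaments or displacing dye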
Target sequence (P10636 whole entry, looked up): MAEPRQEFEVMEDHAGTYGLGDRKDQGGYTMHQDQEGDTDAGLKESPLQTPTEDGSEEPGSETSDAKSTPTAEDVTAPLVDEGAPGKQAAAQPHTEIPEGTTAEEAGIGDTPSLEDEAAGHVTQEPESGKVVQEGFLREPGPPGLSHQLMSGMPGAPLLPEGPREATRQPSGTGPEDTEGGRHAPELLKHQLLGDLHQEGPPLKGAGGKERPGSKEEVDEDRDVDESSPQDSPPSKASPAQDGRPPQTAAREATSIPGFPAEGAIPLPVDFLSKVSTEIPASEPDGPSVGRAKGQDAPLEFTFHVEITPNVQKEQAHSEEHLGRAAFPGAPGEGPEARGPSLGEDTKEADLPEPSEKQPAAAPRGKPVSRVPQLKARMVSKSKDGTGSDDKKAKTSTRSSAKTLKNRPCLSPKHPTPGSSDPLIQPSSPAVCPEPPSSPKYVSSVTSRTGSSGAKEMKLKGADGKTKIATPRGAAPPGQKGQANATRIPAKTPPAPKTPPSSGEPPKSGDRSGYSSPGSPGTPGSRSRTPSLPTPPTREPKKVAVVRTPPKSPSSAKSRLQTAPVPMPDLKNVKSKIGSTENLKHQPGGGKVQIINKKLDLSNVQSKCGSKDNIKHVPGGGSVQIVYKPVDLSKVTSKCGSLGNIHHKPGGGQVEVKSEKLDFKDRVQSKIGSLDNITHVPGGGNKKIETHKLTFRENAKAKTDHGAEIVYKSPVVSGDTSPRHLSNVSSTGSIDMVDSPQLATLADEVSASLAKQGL
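Quantitative HTS: thioflavine S signal from ODS-induced tau filaments, excited at 450 nm, emission 510 nm. Conditions: 1 uM tau, 30 uM ODS, 15 h at 37 C, pH 7.4.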
TSHR agonist: TSH receptor (human) agonism; HEK293-CNG-TSHR cells (CNG channel as cAMP sensor), membrane potential dye, cAMP; AID 926; 0.48% of 73,000 active; Potency, µM (top dose mostly 57.1 µM), most hits filed as activators; P16473; active = well fitted activation curve with a large enough effect in the main read-out, with a control signal flat, not every such curve was filed as active; inconclusive = small, poorly fitted or top-dose-only effect, or a change in a side signal; inactive = no such curve, though single readings can be large or run the other way; reference of the percent scale not stated here;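 note: the control signal comes from parental cells without the receptor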
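cAMP rise detected as CNG-channel membrane depolarization by fluorescent dye (emission 590 nm), 30 min after compound, following 60 min dye loading containing 100 uM RO 20-1724 at room temperature. Cells: TSHR/CNG HEK 293, with parental CNG HEK 293 as control.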
Large screens that a line does not name were inactive. Unless noted, calls come from the whole dose curve; as a rule, active = well fitted curve in the direction sought with a large enough effect; inconclusive = small, poorly fitted or top-dose-only effect, or another doubt; inactive = no such curve, though single readings can be large; an effect the other way counts as inactive or inconclusive.

COc1ccccc1NC(=O)CN1CCN(c2ccc(Cl)cc2)CC1	HEK293 cAMP cs 20µM, CRE Fsk mod inconclusive, TSHR agonist inconclusive
CCc1nc(N2CCN(C(=O)c3ccco3)CC2)c2oc3ccccc3c2n1	HEK293 cAMP cs inconclusive, ERK AVP inh inconclusive, CRE Fsk mod 3.2µM, TSHR agonist inconclusive
CC1CC(C)CN(c2oc(-c3ccco3)nc2C#N)C1 (stereo not given)	HEK293 cAMP cs 16µM, ERK AVP inh inconclusive, CRE Fsk mod inconclusive, TSHR agonist inconclusive
CN(C)CCCN1c2ccc3ccccc3c2Sc2cccc(Cl)c21	CRE Fsk mod inconclusive, Tau fil binding inconclusive
N#CC(C(=O)NC1CC1)c1nc2ccccc2nc1N1CCCC1 (stereo not given)	CRE Fsk mod 5µM
CC(C)=CCC/C(C)=C/CO/N=C1/C[C@@H](O)[C@@H](O)[C@@H]2[C@H]3C(=O)N(c4ccc(F)cc4F)C(=O)[C@@H]3CC[C@@H]12	none (no result: CRE Fsk mod, Tau fil binding)
COc1ccc(C(=O)Nc2ccc(N3CCOCC3)cc2)cc1OC	none
CN(C)c1ncc2nc(-c3ccccc3)c(=O)n(C[C@H]3CCCO3)c2n1	CRE Fsk mod 3.98µM
Cc1noc(C)c1-c1cc(N(C)Cc2ccco2)ncn1	none
Cc1noc(C)c1C(=O)N1CCC2(CC1)CCN(c1ccccn1)CC2	ERK AVP inh inconclusive
CC1=C(C(=O)OCC2CCCO2)C(c2ccncc2)C2=C(CC(C)(C)CC2=O)N1 (stereo not given)	HEK293 cAMP cs 4µM, CRE Fsk mod inconclusive, TSHR agonist inconclusive
Nc1nc(NCCc2ccc(O)cc2)nc2nc(-c3ccco3)nn12	ERK AVP inh inconclusive, Tau fil binding 32µM
CCCCn1c(SCc2nnc(-c3ccccc3)o2)nc2c1c(=O)n(C)c(=O)n2C	HEK293 cAMP cs 25.1µM, ERK AVP inh inconclusive, TSHR agonist inconclusive
Cc1cc(O)c2c(c1O)C(=O)c1c(O)cc(C)c(O)c1C2=O	none (no result: HEK293 cAMP cs, CRE Fsk mod, Tau fil binding, TSHR agonist)
CCCCNC(=O)c1cc2c(=O)n3cccc(C)c3nc2n1C	CRE Fsk mod inconclusive (no result: ERK AVP inh)
COCOc1ccc(Br)cc1C(=O)/C=C\c1ccc2c(c1)OCO2	none (no result: CRE Fsk mod, Tau fil binding)
C=CCOC(=O)C(C(C)=O)C(NC(=O)OC)c1cccs1 (stereo not given)	none (no result: CRE Fsk mod, Tau fil binding)
CCOCCCNC(=O)c1cc2c(=O)n3cccc(C)c3nc2n1C	CRE Fsk mod 0.251µM (no result: ERK AVP inh)
CC1(C)CC(=O)C2=C(C1)OC1=C(C(=O)CC(C)(C)C1)C2c1ccc(O)cc1O	ERK AVP inh 10µM, CRE Fsk mod inconclusive
COc1ccc(CCN(C)CCC[C@@](C#N)(c2cc(OC)c(OC)c(OC)c2)C(C)C)cc1OC	none (no result: TSHR agonist)
O=C(Nc1ccccc1)c1ccc2nc(-c3ccco3)c(-c3ccco3)nc2c1	ERK AVP inh inconclusive, CRE Fsk mod inconclusive, Tau fil binding 0.63µM
Cc1cccc(OCc2nnc(SCC(=O)N(C(C)C)C(C)C)n2Cc2ccco2)c1C	HEK293 cAMP cs 7.9µM, CRE Fsk mod 13µM, TSHR agonist inconclusive
CN(C)c1ccc(-c2cc(N(C)Cc3ccco3)ncn2)cc1	ERK AVP inh inconclusive, CRE Fsk mod inconclusive (no result: TSHR agonist)
COc1ccccc1-c1cc(-n2ccnc2)ncn1	HEK293 cAMP cs 31.6µM, CRE Fsk mod inconclusive, TSHR agonist inconclusive
O=C(c1ccncc1)N1CCC2(CCCN(Cc3nccs3)C2)CC1	none
Cc1cc(NCCCN2CCOCC2)n2ncc(-c3ccc(Cl)cc3)c2n1	CRE Fsk mod 1.58µM
CCCn1c(C)nc2c(c1=O)c1nc3ccccc3nc1n2CCC1=CCCCC1	HEK293 cAMP cs 20µM, TSHR agonist inconclusive
COC(=O)[C@@]1(Cc2ccccc2)[C@H]2c3cc(C(=O)N(C)C)n(Cc4ccc(OC)c(OC)c4)c3C[C@H]2CN1C(=O)c1ccccc1	HEK293 cAMP cs inconclusive, CRE Fsk mod inconclusive, TSHR agonist inconclusive
O=c1c(-c2cccc(Cl)c2)nc2cncnc2n1-c1ccccc1	HEK293 cAMP cs inconclusive, ERK AVP inh inconclusive, CRE Fsk mod inconclusive, TSHR agonist inconclusive
CN(C)c1ncc2nc(-c3cccc(C#N)c3)c(=O)n(C[C@H]3CCCO3)c2n1	HEK293 cAMP cs inconclusive, CRE Fsk mod inconclusive, TSHR agonist inconclusive
Cc1ccccc1-c1nnc(-c2ccc(Br)cc2)o1	HEK293 cAMP cs 3.2µM, TSHR agonist inconclusive
N#CCCn1c(=O)c(-c2ccccc2)nc2cnc(Nc3ccccc3)nc21	HEK293 cAMP cs 10µM, ERK AVP inh inconclusive, CRE Fsk mod inconclusive, TSHR agonist inconclusive
Cc1noc(C)c1C(=O)N1CCC2(CCN(Cc3ccccc3)CC2)CC1	none
COc1ccc(-n2c(C)cc(C(=O)CSc3nnc(-c4ccoc4C)n3C)c2C)cc1	HEK293 cAMP cs 32µM, TSHR agonist inconclusive
COc1ccc(-c2nnc(-c3cccnc3)o2)cc1OC	ERK AVP inh inconclusive, CRE Fsk mod 10µM
COc1ccc(-c2cc(C(F)(F)F)n3nc(C(=O)Nc4cc(C)on4)cc3n2)cc1OC	Tau fil binding 1.58µM
Cc1noc(C)c1CSc1nc2ccccc2c(=O)n1-c1ccc(F)cc1F	HEK293 cAMP cs 16µM, ERK AVP inh inconclusive, CRE Fsk mod inconclusive, TSHR agonist inconclusive
COC(=O)[C@@]1(Cc2ccc(OC)cc2)[C@H]2c3cc(C(=O)N(C)C)n(Cc4ccc(OC)c(OC)c4)c3C[C@H]2CN1C(=O)c1ccccc1	HEK293 cAMP cs 15.8µM, CRE Fsk mod inconclusive, TSHR agonist inconclusive
COCCCn1c(=N)c(C(=O)NCC2CCCO2)cc2c(=O)n3ccccc3nc21 (stereo not given)	CRE Fsk mod 16µM
Cc1noc(C)c1CSc1nc2ccccc2c(=O)n1-c1ccccc1	HEK293 cAMP cs 10µM, ERK AVP inh inconclusive, CRE Fsk mod 10µM, TSHR agonist inconclusive
CCc1ccc2oc(-c3cccc(NC(=O)c4cccnc4)c3)nc2c1	ERK AVP inh 25µM
CC(=O)OCC(=O)[C@@]1(O)CCC2C3CC[C@H]4CC(O)CC[C@@]4(C)C3C(=O)C[C@]21C (stereo not given in full)	none (no result: HEK293 cAMP cs, CRE Fsk mod, Tau fil binding, TSHR agonist)
CN(C)c1ncc2nc(-c3cn(C)c4ccccc34)c(=O)n(C[C@H]3CCCO3)c2n1	ERK AVP inh inconclusive, CRE Fsk mod 2µM
CCOC(=O)CN(C(=O)Cn1nnc2ccccc21)C(C(=O)NCCOC)c1ccccc1 (stereo not given)	none
Fc1ccc(-n2c(-c3ccco3)nc3nc4ccccc4nc32)cc1	Tau fil binding 12.6µM
CC#CC(C)C(OCOC)C(CC(C)Cc1cc(Br)cc(OCc2ccccc2)c1OC)OC (stereo not given)	none (no result: CRE Fsk mod, Tau fil binding)
CC(=O)OCC(=O)[C@]1(O)C(C)CC2C3CCC4=CC(=O)C=C[C@@]4(C)[C@]3(F)C(O)C[C@@]21C (stereo not given in full)	none (no result: HEK293 cAMP cs, CRE Fsk mod, Tau fil binding, TSHR agonist)
CCC(O)CNc1nc(-n2nc(C)cc2C)nc2sc3c(c12)CCCC3 (stereo not given)	CRE Fsk mod 0.79µM
Cc1cc(/C=N/n2cnnc2)c(C)n1-c1cccc(Cl)c1	CRE Fsk mod inconclusive, TSHR agonist 25µM
